An excerpt weighted towards active compounds, which were near 2.6% of everything screened.
TWEAK-Fn14 inh – inhibitors of TWEAK-Fn14 signaling, primary screen, luciferase reporter cells, uHTS; TWEAK-stimulated Fn14 reporter cells, luciferase luminescence, 8 h; actives 2% (n = 360,000); inhibition, % at 10 µM; AID 1159606, 2016; in the data active = inhibition above about 50%
KKLEB tox – cytotoxicity in KKLEB CF airway cells, primary screen, cytotoxicity control for CF NF-kB inhibitor project, cell-based, uHTS, fluorescence assay plates. KKLEB CF airway cells viability, ATPlite luminescence, overnight; hits give low values; cells stimulated with P. aeruginosa culture filtrate. activity change (cytotoxicity), % at 5 µM. actives 0.36% (n = 360,000);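 active = corrected activity change at or below -50% at 5 µM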
EWS-Fli inh – EWS/Fli-driven NR0B1 reporter inhibitors, primary screen, A673 cells, NR0B1 luciferase, luminescence, MLPCN library. viability-normalised. inhibition, % at 12.6 µM. actives 0.67% (n = 350,000). AID 651661, 2012;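 active = mean inhibition of at least 50% after viability correction, with every replicate also passing that limit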;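 also: firefly luciferase signal divided by Alamar Blue viability fluorescence both relative to DMSO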
LGR2 inh – inhibitors of bursicon-induced LGR2 CRE-luciferase signal, primary screen, cell-based, HEK293, CRE-luciferase reporter, bursicon stimulation; Drosophila bursicon receptor LGR2 (rickets); inhibition, % at 9.99 µM; bursicon-stimulated, 4 h; actives 0.35% (n = 380,000); AID 720647, 2013;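 active = drop in luminescence signal, shown as inhibition above about 50% in the replicate tests, limit read from the data, passing the limit was not always enough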;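 also: agonist challenge used bursicon conditioned medium at about half maximal strength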
TROY signal inh – inhibitors of TROY-driven NF-kB signaling, primary screen, Q293 LMP1-TROYcd cells, NF-kB luciferase, uHTS; inhibition, % at 10 µM; Q293 LMP1-TROYcd NF-kB luciferase reporter, 4 h; actives 0.98% (n = 360,000);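 active = compounds whose plate-normalised and pattern-corrected inhibition of the luciferase reporter signal at the single screening dose is 50% or more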
CF NFkB block – inhibitors of PAF-induced NF-kB signaling, primary screen, cell-based, GFP fluorescence, uHTS; KKLEB NF-kB-GFP reporter, GFP fluorescence overnight; actives 0.86% (n = 360,000); inhibition, % at 5 µM;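 active = at least 50% inhibition at 5 µM, scaled per plate between neutral and stimulator controls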;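 also: PAF is a Pseudomonas aeruginosa culture filtrate used as stimulus; plate controls were PAF-stimulated DMSO wells for no effect and unstimulated DMSO wells for full effect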
DNA binder FP – DNA binders by acridine orange displacement, dose response, counter-screen for EWS/Fli inhibitor project, biochemical, fluorescence polarization, cherry-pick | AC35, µM (titrated, usually from 68 µM), for inactives: at the top dose activity change, negative = DNA binding | actives 2% (n = 640) | shares compounds with EWS-Fli inh | salmon sperm DNA acridine orange fluorescence polarization;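 active = fitted curve reaches a 35% signal fall AC35 below twice the sample's top valid tested dose, actives reach about 48 µM in these data; inactive = the rest, including activity in the rising direction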;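 also: lower polarization ratio signals compound binding to DNA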
Active calls of the source: *.

For COC(=O)c1ccc(Oc2nc(Nc3ccccc3)nc(N(C)C)n2)cc1 the results were TWEAK-Fn14 inh 14, KKLEB tox -13, TROY signal inh -2 and CF NFkB block 19.
Screening COc1ccccc1OCCNc1cc(N2CCCCC2)ccc1[N+](=O)[O-] returned TWEAK-Fn14 inh -13, KKLEB tox 14, EWS-Fli inh 12, LGR2 inh -15, TROY signal inh -6 and CF NFkB block -11.
For O=C(N/N=C/c1cccs1)c1n[nH]c2c1CCCC2 the results were TWEAK-Fn14 inh 93*, KKLEB tox -7, EWS-Fli inh 52*, LGR2 inh 76*, TROY signal inh 68*, CF NFkB block 11 and DNA binder FP -14%.
Screening O=C(NCCc1ccccc1)c1ccccc1NC(=O)C1CCCO1 (stereo unspecified) returned TWEAK-Fn14 inh -8, KKLEB tox 1, EWS-Fli inh 71*, LGR2 inh -45, TROY signal inh -33, CF NFkB block 3 and DNA binder FP -15%.
`O=c1[nH]c(/C=C2\C=Nc3ccccc32)c(O)n1Cc1ccccc1F` gave TWEAK-Fn14 inh 35, KKLEB tox -3, EWS-Fli inh 63*, LGR2 inh 10, TROY signal inh -6, CF NFkB block -15 and DNA binder FP 8%.
Screening COc1ccc(NC(=O)N(C)C[C@@H]2Oc3ncc(C#Cc4ccccc4)cc3C(=O)N([C@H](C)CO)C[C@@H]2C)cc1 returned EWS-Fli inh -1 and LGR2 inh 8.
For O=C(CCCN1C(=O)/C(=C/c2ccccc2Cl)SC1=S)N1CCOCC1 the results were TWEAK-Fn14 inh 29, KKLEB tox 2, LGR2 inh 2, TROY signal inh 9 and CF NFkB block 3.
`O=c1c2ccccc2nc(/C=C/c2cc(Br)ccc2O)n1CCCO` gave TWEAK-Fn14 inh 69*, KKLEB tox -15, EWS-Fli inh 53*, LGR2 inh 26, TROY signal inh 12, CF NFkB block 27 and DNA binder FP 2%.
Nc1ccc(Cn2ccc3c4c(N)nc(N)nc4ccc32)cc1 was read as TWEAK-Fn14 inh -57, KKLEB tox 18, EWS-Fli inh 70*, LGR2 inh 27, TROY signal inh 4, CF NFkB block -48 and DNA binder FP -1%.
Cc1ccccc1N=Nc1c(O)n(C)c2ccccc12 was read as TWEAK-Fn14 inh -15, KKLEB tox 12, EWS-Fli inh 60*, LGR2 inh -2, TROY signal inh 28, CF NFkB block -22 and DNA binder FP -17%.
Screening CC(C)c1nnc(NC(=O)CS(=O)(=O)Cc2ccccc2)s1 returned TWEAK-Fn14 inh 16, KKLEB tox -6, EWS-Fli inh 3, LGR2 inh 0, TROY signal inh -9 and CF NFkB block 10.
For Nc1nc(N)c2c(ccc3nccc32)[nH]1 the results were TWEAK-Fn14 inh -9, KKLEB tox 6, EWS-Fli inh 56*, LGR2 inh 0, TROY signal inh -12, CF NFkB block -34 and DNA binder FP -12%.
`Cc1ccc(N=Nc2cc(C)ccc2O)c(C)c1` gave TWEAK-Fn14 inh -37, KKLEB tox 15, EWS-Fli inh -110, LGR2 inh -88, TROY signal inh -47 and CF NFkB block -8.
`O=C(Nc1cc(F)ccc1F)N[C@@H]1CC[C@H](CCn2cc(C3CC3)nn2)O[C@@H]1CO` gave EWS-Fli inh 1 and LGR2 inh -2.
`Cc1ccccc1NC(=O)C(=Cc1ccc(C(=O)O)cc1)C(=O)Nc1ccccc1C` gave TWEAK-Fn14 inh 78*, KKLEB tox -44, EWS-Fli inh 54*, LGR2 inh 27, TROY signal inh 16, CF NFkB block 0 and DNA binder FP -9%.
For CC(=O)Nc1cccc(-c2ccnc3c2CC(C)(C(=O)NCc2ccc(N(C)C)cc2)O3)c1 (stereo unspecified) the results were TWEAK-Fn14 inh -11, KKLEB tox -7, EWS-Fli inh 54*, LGR2 inh -2, TROY signal inh 24, CF NFkB block -15 and DNA binder FP -15%.
Screening C/C(=N\NC(=O)c1n[nH]c2c1CCC2)c1cccs1 returned TWEAK-Fn14 inh 96*, KKLEB tox -25, EWS-Fli inh 82*, TROY signal inh 63*, CF NFkB block 15 and DNA binder FP 5%.
For COc1ccc(/C=C2\Oc3ccccc3C2=O)cc1 the results were TWEAK-Fn14 inh 65*, KKLEB tox -22, EWS-Fli inh 62*, LGR2 inh 56*, TROY signal inh 26, CF NFkB block -25 and DNA binder FP -2%.
`c1ccc2c(c1)ccn1c(Cc3ccsc3)c(C3CCCCC3)nc21` gave TWEAK-Fn14 inh 5, EWS-Fli inh 7, LGR2 inh -5 and TROY signal inh -11.
`CC1(Cc2ccc(C(F)(F)F)o2)C(=O)Nc2ccc(-c3cccc(C(F)(F)F)c3)cc21` (stereo unspecified) gave TWEAK-Fn14 inh 3, KKLEB tox 13, EWS-Fli inh 7, LGR2 inh 3, TROY signal inh 4 and CF NFkB block -23.
`COc1cccc(-c2cccc(-c3nc(C(=O)NCC(F)(F)F)cc4c3[C@H](CCO)N([S@@](=O)C(C)(C)C)C4)c2)c1` gave EWS-Fli inh 54*, LGR2 inh 7 and DNA binder FP -9%.
C(=Cc1nc2ccccc2o1)c1ccc2c(c1)OCO2 was read as TWEAK-Fn14 inh 86*, KKLEB tox -42, EWS-Fli inh 69*, LGR2 inh 81*, TROY signal inh 58*, CF NFkB block -39 and DNA binder FP 3%.
CO[C@@H]1CN(C)C(=O)c2cc(NC(=O)Nc3cc(F)ccc3F)ccc2OC[C@H](C)N(C(=O)c2ccccn2)C[C@H]1C was read as EWS-Fli inh 4 and LGR2 inh -18.
Screening O=C(C[C@H]1CC[C@@H](NC(=O)CN2CCOCC2)[C@H](CO)O1)NCCc1ccncc1 returned EWS-Fli inh 0 and LGR2 inh -15.

Screens: PubChem, several laboratories
